Source: PubChem BioAssay (National Center for Advancing Translational Sciences (NCATS))
TDP1 cell noCPT = qHTS for Inhibitors of human tyrosyl-DNA phosphodiesterase 1 (TDP1): qHTS in cells in absence of CPT | DT40 Tdp1-/- hTDP1 cells, no CPT, ATP luminescence, 48 h | Potency, µM (top dose mostly 46.2 µM), for inactives: top-dose activity change, negative = growth inhibition, usual class: inhibitors | 420,000 compounds, 15% hits | AID 686978, 2013; further: potency means the concentration at half of the fitted maximal effect; on the % scale 0 is the no-effect control and ±100 the full control effect; nearly all actives have a fitted effect of over 55% in size
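DT40 Tdp1-/-;hTDP1 cells, no CPT (DMSO vehicle only), 400 cells/well; compounds pin-transferred; ≥48 hr, 37 °C; CellTiter-Glo 30 min RT dark, luminescence read.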
TGFb inhibitor = qHTS for Inhibitors of TGF-b. HepG2 CAGA-GFP TGF-b/SMAD3 reporter, GFP fluorescence, 18 h; TGF-beta stimulated, 500 pg/mL final. AID 588855, 2011. Potency, µM (top dose mostly 46.1 µM), for inactives: at the top dose activity, negative = inhibition, hits mostly inhibitors. 410,000 compounds, 1.2% hits; further: potency means the concentration at half of the fitted maximal effect; on the % scale 0 is the no-effect control and ±100 the full control effect; nearly all actives have a fitted effect of over 65% in size
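TGF-beta reporter screen: HEPG2 CAGA-GFP, 1% FBS, 500 pg/mL TGF-beta final, 18 h; per-cell GFP summed per well; curves fitted and categorized by class.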
TDP1 cell CPT = qHTS for Inhibitors of human tyrosyl-DNA phosphodiesterase 1 (TDP1): qHTS in cells in presence of CPT | AID 686979, 2013 | chicken DT40 Tdp1-/-;hTDP1 cells + 20 nM CPT, ATP luminescence, 48 h | Potency, µM (highest dose often 46.2 µM), without a hit: at the highest dose activity change, negative = growth inhibition, usual class: inhibitors | 420,000 compounds, 12% hits; further: potency means the concentration at half of the fitted maximal effect; on the % scale 0 is the no-effect control and ±100 the full control effect; nearly all actives have a fitted effect of over 55% in size
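Chicken DT40 Tdp1-/- cells stably complemented with human TDP1 were seeded at 400 cells/well in medium containing 20 nM camptothecin, exposed to pin-transferred compounds, and grown at 37 °C for at least 48 hr. Viability was read as ATP luminescence.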
IL-1B inflam inh = qHTS for Inhibitors of Inflammasome Signaling: IL-1-beta AlphaLISA Primary Screen | activity change, % at 57.5 µM | AID 743279, 2014 | 360,000 compounds, 4.7% hits | THP-1 LPS/ATP IL-1B secretion, AlphaLISA, 16 h; stronger effect = lower value; in the data active means activity change below about -50%; inconclusive means mostly about -30% to -49%; further: on the % scale 0 is the no-effect control and ±100 the full control effect
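Secreted IL-1B measured by AlphaLISA bead assay after 16 h compound exposure of THP-1 cells; compounds (final up to 57.5 uM) added 1 h before LPS (250 ng/mL) and ATP (1.25 mM) stimulation; lower signal means less secretion.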
HepG2 tox = qHTS for Inhibitors of TGF-b: Cytotox Counterscreen; HepG2 CAGA-GFP viability, ATP luminescence, 18 h; Potency, µM (series often up to 46.1 µM), for the others: at the highest dose activity change, negative = cytotoxicity, most hits filed as cytotoxic; 410,000 compounds, 0.76% hits; further: potency means the concentration at half of the fitted maximal effect
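CellTiter-Glo luminescence gave cytotoxicity after 18 hours at 37 degrees C. The cells were HepG2 CAGA-GFP in 1% FBS DMEM, stimulated with 500 pg/mL TGF-beta after compound addition. %Activity was normalised to no-cell wells (complete cell-killing) and DMSO (no toxicity), and curves were fitted and classified.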
ASM inhibitor = Inhibitors of Secretory Acid Sphingomyelinase (S-ASM): qHTS | placental ASM, HMU-PC fluorogenic substrate, 60 min | Potency, µM (series often up to 57.5 µM), for the others: top-dose activity change, negative = inhibition, hits mostly inhibitors | 340,000 compounds, 0.006% hits | AID 504937, 2011; further: potency means the concentration at half of the fitted maximal effect
Target sequence (P17405 47-631 limits assumed): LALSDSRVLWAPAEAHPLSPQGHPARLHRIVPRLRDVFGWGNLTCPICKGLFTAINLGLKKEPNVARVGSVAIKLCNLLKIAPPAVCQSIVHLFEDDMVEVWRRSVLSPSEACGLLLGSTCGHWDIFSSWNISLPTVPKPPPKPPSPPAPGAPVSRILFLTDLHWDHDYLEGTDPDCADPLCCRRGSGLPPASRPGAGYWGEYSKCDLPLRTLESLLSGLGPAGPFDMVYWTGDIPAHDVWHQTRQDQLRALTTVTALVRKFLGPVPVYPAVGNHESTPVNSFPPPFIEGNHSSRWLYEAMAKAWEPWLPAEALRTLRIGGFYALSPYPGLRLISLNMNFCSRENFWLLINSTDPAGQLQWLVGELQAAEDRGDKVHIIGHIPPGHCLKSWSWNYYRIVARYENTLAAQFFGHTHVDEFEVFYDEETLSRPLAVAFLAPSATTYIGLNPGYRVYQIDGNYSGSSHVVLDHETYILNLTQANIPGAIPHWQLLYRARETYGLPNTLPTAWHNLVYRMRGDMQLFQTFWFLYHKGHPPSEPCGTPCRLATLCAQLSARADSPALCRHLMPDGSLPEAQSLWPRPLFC
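Fluorescence read-out (Ex 386 nm, Em 447 nm) after stopping the reaction at pH 10. Enzyme: ASM from human placenta; substrate HMU-PC0, 9 uM final; 60 min, 37 °C. Compound preincubation 10 min, ambient temperature.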
Numbers without * were called inactive; i = inactive; u = inconclusive; x = no result given; [ ] = dose if it differs, or a comment. An excerpt weighted towards active compounds, which were near 19% of everything screened. Unless noted, the call rests on the fitted dose curve; in most records, active means well fitted curve in the direction sought with a large enough effect; inconclusive means small, poorly fitted or top-dose-only effect, or another doubt; inactive means no such curve, though single readings can be large; an effect the other way counts as inactive or inconclusive.

SMILES	TDP1 cell noCPT	TGFb inhibitor	TDP1 cell CPT	IL-1B inflam inh	HepG2 tox	ASM inhibitor
O=C1C2=C(Nc3ccccc3SC2c2ccccc2C(F)(F)F)c2ccccc21 (stereo not drawn)	3.26µM*	u	5.8µM*	x	-40.7%	x
CCOc1cc(Br)ccc1S(=O)(=O)N1CC(C)OC(C)C1 (stereo not drawn)	u	u	25.9µM*	9.4	-74.4%	-2.1%
CN(N)c1nc(-c2ccccc2)nnc1C(F)(F)F	-17.3%	-1.9%	-6.2%	-13.4	-23.4%	-2.6%
COCCNCCCOc1ccc(Cl)cc1Br	16.4µM*	-6.9%	u	u	-18.8%	6.5%
CCCOc1ccc(C2C(=O)N(C3CCCCCC3)CC(=O)N2CCC2=CCCCC2)cc1OC (stereo not drawn)	-20.0%	-1.5%	-12.2%	x	-6.1%	x
COc1cccc(NC(=O)N2CCCC2C(=O)NC23CC4CC(CC(C4)C2)C3)c1 (stereo not drawn)	-18.9%	8.9%	-13.3%	19.8	11.1%	-1.0%
Cc1ccc(CCNC(=O)c2ccc3c(c2)c(C)c(C)n3Cc2ccccc2)cc1	u	0.0%	16.4µM*	x	-30.8%	x
CCOc1ccc2c3c(c(=O)oc2c1OCC)CCCC3	u	-4.2%	u	-52.3*	-6.7%	-4.0%
COc1cc2c(NC3CCN(C)CC3)nc(N3CCCN(C)CC3)nc2cc1OCCCCCC(N)=O	u	x	7.1%	x	x	x
CC(=O)c1ccc(S(=O)(=O)N2CCN(C(=O)CCC3CCCC3)CC2)cc1	u	2.2%	u	-1.3	2.8%	x
COc1ccc(N2CCN(C(=O)COC(=O)c3ccc(CSC)o3)CC2)cc1	-20.8%	-9.2%	-28.3%	24.4	-39.8%	1.9%
CC12CCC(=O)N1C(C(=O)NNC(=O)c1ccccc1F)CS2 (stereo not drawn)	4.2%	-4.2%	-0.6%	6.1	-22.9%	5.7%
CCN(C(=O)COC(=O)CCOc1cc(C)ccc1C)c1c(N)n(Cc2ccccc2)c(=O)[nH]c1=O	u	-20.1%	18.4µM*	4.7	-25.0%	-0.7%
O=C(Nc1ccccc1)Nc1cccc(Cl)c1	11.2µM*	-3.6%	14.1µM*	u	-42.2%	-4.0%
CCCN(CCC)C(=O)Cn1c(=O)n(-c2ccc(CC)cc2)c(=O)c2ccc(C(=O)NCCc3ccccc3)cc21	7.31µM*	-3.1%	11.6µM*	x	1.9%	x
CCOC(=O)c1ccccc1NC(=O)c1nc2nccc(C)n2n1	18.4µM*	-17.7%	u	-12.1	-10.2%	-0.3%
CC(C)(C)c1ccc(CSc2nc(N)cc(=O)[nH]2)cc1	18.4µM*	u	23.1µM*	-2.4	-5.9%	3.2%
O=C(Nc1nnc(-c2ccccc2)o1)C1CCCN1S(=O)(=O)c1cccs1 (stereo not drawn)	u	0.4%	-29.4%	-59.3*	-1.9%	2.7%
N#Cc1cc2sc3nnc(-c4ccncc4)n3c2cc1C#N	10.3µM*	-14.9%	u	-83.3*	6.3%	-4.0%
CCOc1ccc(CCNC(=O)CN2C(=O)c3cccnc3Oc3ccc(Cl)cc32)cc1	20.6µM*	u	u	-10.0	-36.7%	-8.2%
O=c1ccc2c(ccc3ncccc32)o1	11.6µM*	-10.9%	-17.0%	u	-12.5%	x
CCOC(=O)c1c(S(=O)(=O)N2CCCC(C(=O)Nc3cccc(CC)c3)C2)c(C)n(CC)c1C (stereo not drawn)	u	u	18.4µM*	x	-31.7%	x
Cc1csc(NC(=O)C2CCN(S(=O)(=O)c3ccc4c(c3)oc(=O)n4C)CC2)n1	-16.2%	-2.4%	1.2%	15.0	-3.3%	-3.7%
CCc1ccc(-c2nc(CSCC(=O)NCc3ccc(C)cc3)c(C)o2)cc1	u	u	u	x	-26.6%	x
CCc1ccc(OCCCCCn2ccnc2)cc1	18.4µM*	-16.7%	u	-29.9	-15.2%	-1.0%
SMILES	TDP1 cell noCPT	TGFb inhibitor	TDP1 cell CPT	IL-1B inflam inh	HepG2 tox	ASM inhibitor
CCOC(=O)c1cccc(NC(=O)c2ccc3snnc3c2)c1	18.4µM*	-2.1%	u	x	-31.9%	x
COc1cc(C(=O)NC(c2ccccc2Cl)c2cc(Cl)c3cccnc3c2O)cc(OC)c1OC (stereo not drawn)	20.6µM*	u	13µM*	x	-6.7%	x
CCC(C)N1C(=O)/C(=C/c2c(NCCCOC(C)C)nc3c(C)cccn3c2=O)SC1=S (stereo not drawn)	9.2µM*	196.7%	u	-16.0	0.2%	-16.0%
CCOc1ccccc1C(=O)Nc1ccsc1C(=O)OC	3.66µM*	-37.5%	4.11µM*	-3.3	-24.8%	-4.3%
Cc1cccc(C(=O)Nc2ccc(S(=O)(=O)N(Cc3ccccc3)c3ccccc3)cc2)c1	10.3µM*	-7.7%	u	x	10.0%	x
Cc1ccc(C(=O)COC(=O)CCC(=O)Nc2ccc(Oc3ccccc3)cc2)cc1C	-2.1%	-5.9%	8.9%	x	-2.5%	x
COC(=O)c1cc(S(=O)(=O)NCCc2cccc(C)c2)cn1C	-19.8%	-4.0%	8.6%	-11.0	-0.9%	0.6%
Cc1c(F)cccc1NS(=O)(=O)c1cccs1	-5.4%	-18.0%	7.5%	x	-17.7%	x
O=c1[nH]c(-c2ccncc2)nc2ccccc12	u	5.4%	20.6µM*	17.3	-4.6%	1.5%
CC(=O)Nc1nonc1-c1nnc(SCC(=O)Nc2ccc(C)c(Cl)c2)n1-c1ccccc1	16.4µM*	-2.4%	u	x	0.2%	x
OC(COCc1ccc(Cl)cc1)CN1CCN(CC(O)COCc2ccc(Cl)cc2)CC1 (stereo not drawn)	14.6µM*	0.0%	18.4µM*	u	-42.9%	-1.0%
COc1ccccc1-n1c(SCC(=O)OC(C)C)nc2cccnc21	21.7%	-7.5%	-0.3%	9.0	1.3%	2.7%
CS/C(=N\S(=O)(=O)c1ccccc1)c1ccccc1	-28.4%	6.3%	7.3%	-12.7	1.0%	-1.0%
CCCCCCN1C[C@@H](n2cc(C3CC3)nn2)[C@H](O)C[C@@H]1c1ccc(OC)cc1	14.6µM*	u	18.4µM*	u	-7.1%	x
Cc1ccc(C)c(N2CCN(C(=O)c3cc4cc5ccc(C)cc5nc4s3)CC2)c1	6.0%	-13.9%	u	x	0.8%	x
